Assay outcomes (PubChem BioAssay)
Vaccinia Venus: inhibitors of vaccinia virus (Venus reporter); Vaccinia virus Venus reporter expression, fluorescence; Potency, µM (highest dose often 36.5 µM), usual class: inhibitors; 0.46% of 330,000 active; calls by dose curve; tested in A549 cells; further: nearly all actives have a fitted effect of over 30% in size
FMDV antiviral: antivirals against foot and mouth disease virus | FMDV antiviral cell-based qHTS | Potency, µM (highest dose often 57.9 µM), usual class: inhibitors | 1.2% of 410,000 active; calls by dose curve; tested in HEK293T cells; further: read-out not given here; nearly all actives have a fitted effect of over 45% in size
HCV inh: HCV inhibition. Huh7.5.1 HCVcc-Cre infection, luciferase reporter, 44 h. Potency, µM (highest dose often 41.8 µM), hits mostly inhibitors. 3.4% of 340,000 active; active means well fitted inhibition curve with a large enough effect; inconclusive means small, poorly fitted or top-dose-only effect, or another doubt; inactive means no such curve, though single readings can be large or run the other way
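Luciferase read-out (15 sec integration) after a 15 min room-temperature substrate step quantifies HCVcc-Cre infection. Cells, 1,000 per well, had compound added 4 h post-plating, then virus at ~0.5 moi, and were cultured 44 h.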
HCMV inh: inhibitors of human cytomegalovirus. activity change, negative = inhibition, % at 57.5 µM. HFF cells, HCMV-luciferase reporter, 72 h; hits give low values. 4.5% of 410,000 active; in the data active means activity change below about -60%; inconclusive means no clear call, values can overlap the other calls; inactive means above about -39%
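Screen run at 2 compound doses on HFFs infected with reporter HCMV, MOI 1 PFU/cell. Luciferase activity from cell lysates at 72 h post infection gave inhibition relative to buffer-only and Salinomycin wells.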
VACV mCherry inh: inhibitors of vaccinia virus infection (mCherry reporter signal). Vaccinia virus mCherry reporter infection, fluorescence. Potency, µM (titrated, usually from 36.5 µM), hits mostly inhibitors. 0.63% of 310,000 active. AID 720579; calls by dose curve; tested in A549 cells; further: nearly all actives have a fitted effect of over 35% in size
Each line names hits and unclear results; the compound was inactive in the other large screens; ! = not active in a repeat. This is a sample that favours compounds with a hit; in the whole collection about 7.3% have one here.

COC(=O)N/N=C\c1cc(Br)ccc1OCc1ccccc1	HCV inh 10µM
COc1ccc2c(c1O)-c1c(OC)c(OC)cc3c1[C@H](C2)N(C)CC3	HCMV inh -62.6
O=[N+]([O-])c1ccc(Sc2cccc3cccnc23)c2cccnc12	FMDV antiviral inconclusive, HCV inh 10µM, HCMV inh -101.2 (no result: Vaccinia Venus, VACV mCherry inh)
Cc1ccccc1NC(=O)COc1ccc2oc(=O)cc(C)c2c1	none
O=C(COC(=O)c1cc([N+](=O)[O-])ccc1N1CCOCC1)c1ccccc1	HCV inh inconclusive
NC(=S)N=Nc1c(O)n(Cc2ccc(F)cc2)c2ccccc12	FMDV antiviral inconclusive, HCV inh inconclusive (no result: Vaccinia Venus, VACV mCherry inh)
COCCNC(=O)/C(C#N)=C/c1ccc(SC)cc1	none
CC1CCCN(S(=O)(=O)c2ccc(NC(=O)C3CCN(C(=O)c4ccco4)CC3)cc2)C1 (stereo unspecified)	HCMV inh -60.1
CN(C)CCN(Cc1ccccc1)C(=O)c1[nH]c(C(F)(F)F)nc1-c1ccccc1	FMDV antiviral 35µM (no result: HCV inh)
COc1ccc(S(=O)(=O)N2CCN=C2SCc2cccc(C)c2)cc1	FMDV antiviral inconclusive, HCMV inh -74.7
Oc1cccc(Nc2nc(-c3ccccc3Cl)nc3ccccc23)c1	FMDV antiviral inconclusive, HCMV inh inconclusive, VACV mCherry inh 10µM
CSc1nc(N)nc(SCCS(=O)(=O)c2ccc(Cl)cc2)c1C#N	Vaccinia Venus 5.62µM, FMDV antiviral inconclusive, HCV inh 10µM, VACV mCherry inh 2.51µM
Cc1nc2ccccn2c1C(=O)NCc1ccc2c(c1)OCO2	HCV inh inconclusive, HCMV inh -61 (no result: FMDV antiviral)
COc1c(Cl)cc(-c2noc(C)c2C(=O)NCc2ccc3c(c2)OCO3)cc1Cl	none
Nc1ncc(-c2ccc([N+](=O)[O-])cc2)cn1	HCMV inh -95
CC(=O)N1c2ccc(S(=O)(=O)NCC3CCC(C(=O)Nc4cc(C)ccc4C)CC3)cc2CC1C (stereo unspecified)	FMDV antiviral inconclusive (no result: HCV inh)
COc1cc(NC(=O)Cn2c(=O)ccc3cc(S(=O)(=O)N4CCCC4)ccc32)cc(OC)c1	FMDV antiviral inconclusive (no result: HCV inh)
Cc1cccc2sc(N(Cc3cccnc3)C(=O)C3COc4ccccc4O3)nc12 (stereo unspecified)	HCMV inh inconclusive (no result: HCV inh)
CSc1ccc(/C=C(/Sc2nnc(-c3ccccc3)o2)C(=O)O)cc1	HCMV inh -69
CC1(C)CC2CC(C)(CN2C(=O)c2cc(-c3ccc(O)cc3)on2)C1 (stereo unspecified)	HCMV inh -61, VACV mCherry inh inconclusive
CCCCCCCn1c2c(c(=N)c3ccccc31)CCC2	Vaccinia Venus inconclusive, FMDV antiviral 5.01µM, HCV inh 1.78µM, HCMV inh -79.4, VACV mCherry inh inconclusive
CCn1c(-c2ccccc2F)nc2cc(NC(C)=O)cc(C(=O)N(C)Cc3ccccn3)c21	none (no result: HCV inh, HCMV inh)
S=C(Nc1ccccc1)NC1CCN(Cc2ccccc2)CC1	none
COc1cc(NC(=O)Cn2ccc3ccccc3c2=O)cc(OC)c1OC	none (no result: HCV inh)
Cc1ccccc1NC(=O)CCn1nc(-c2ccccc2)c2ccccc2c1=O	none (no result: HCV inh)
COc1ccc(C(=O)NCC(c2cccnc2)N2CCc3ccccc3C2)cc1OC (stereo unspecified)	none (no result: HCV inh)
Cc1cccc(C)c1NC(=O)CN(C)S(=O)(=O)c1ccc2c(c1)n(C)c(=O)c(=O)n2C	none (no result: HCV inh)
CCOc1ccc(-c2onc(C(F)(F)F)c2-c2cscn2)c(O)c1	FMDV antiviral inconclusive, HCV inh 10µM (no result: Vaccinia Venus, VACV mCherry inh)
COc1ccc(-c2nc(CSCC(=O)N3CCN(C)CC3)c(C)o2)cc1OC	none (no result: Vaccinia Venus, VACV mCherry inh)
COc1ccc(Nc2nc(N3CCCC3)c3ccccc3n2)cc1	Vaccinia Venus 10µM, FMDV antiviral inconclusive, HCV inh 10µM, VACV mCherry inh 8.9µM
CCc1ccc(/C=C2\SC(=S)N(CCC(=O)N3CCN(C)CC3)C2=O)cc1	Vaccinia Venus 10µM, VACV mCherry inh inconclusive
O=C(COCc1cc(-c2ccc3c(c2)OCO3)on1)NCc1ccc(F)cc1	none (no result: HCV inh)
COc1ccc(N2CCN(C(=O)c3ccc(CNS(=O)(=O)c4ccc(C)cc4)cc3)CC2)cc1	HCV inh 12.6µM, HCMV inh inconclusive
CSc1nc(N)nc(SCC(=O)Nc2cccc(F)c2)c1C#N	Vaccinia Venus inconclusive, FMDV antiviral inconclusive, HCV inh inconclusive, HCMV inh -65, VACV mCherry inh inconclusive
Oc1ccc(-c2nc3ccccn3c2Nc2ccc3c(c2)OCCO3)cc1	none (no result: HCV inh)
CC(CC(c1ccccc1)c1ccccc1)NC(C)(C)C (stereo unspecified)	none (no result: Vaccinia Venus, FMDV antiviral, HCV inh, VACV mCherry inh)
COC(=O)c1cc(NC(=O)c2c(Cl)cnn2C)cc(C(=O)OC)c1	HCV inh inconclusive
NS(=O)(=O)c1cccc(NC(=O)c2cncc(Br)c2)c1	none (no result: Vaccinia Venus, VACV mCherry inh)
COC(=O)c1ccccc1NC(=O)Cn1nc(C)c2nn(-c3ccc(Cl)cc3)c(C)c2c1=O	Vaccinia Venus inconclusive, FMDV antiviral inconclusive (no result: HCV inh)
COc1ccc(NS(=O)(=O)c2cc(NC(=O)c3ccc(C)o3)ccc2N2CCCCC2)cc1	HCV inh inconclusive, HCMV inh -90
O=C(OCc1ccc([N+](=O)[O-])cc1)c1cc([N+](=O)[O-])ccc1N1CCOCC1	HCV inh 4.5µM, VACV mCherry inh inconclusive
O=C(Nc1ccc2[nH]c(=O)[nH]c2c1)c1ccc([N+](=O)[O-])o1	HCV inh 10µM (no result: Vaccinia Venus, VACV mCherry inh)
CCN(CC)C(=O)c1sc2c(c1C)c(=O)n(-c1ccc(Cl)c(Cl)c1)c(=O)n2Cc1cc(=O)n2ccccc2n1	none (no result: HCV inh)
CCOc1ccc(-c2nc3n(c(=O)c2C#N)CCCS3)cc1	HCV inh inconclusive, HCMV inh -91 (no result: VACV mCherry inh)
O=C(c1ccc(Cn2cnnn2)cc1)N1CCOc2ccc(C(O)C3CCCCC3)cc2C1 (stereo unspecified)	none (no result: HCV inh, HCMV inh)
CCS(=O)(=O)c1nnnn1-c1ccccc1S(C)(=O)=O	Vaccinia Venus inconclusive, FMDV antiviral 39.8µM, HCMV inh -92.6, VACV mCherry inh inconclusive (no result: HCV inh)
O=C(Nc1ccc(Cl)cc1)Nc1ccc(N2CCCC2)c(S(=O)(=O)Nc2ccccc2Cl)c1	Vaccinia Venus inconclusive, HCV inh 5.6µM, HCMV inh -99, VACV mCherry inh inconclusive
CCN(Cc1ccccc1)C(=O)C1CCC(CNS(=O)(=O)c2ccc3c(c2)CCCC(=O)N3)CC1 (stereo unspecified)	FMDV antiviral inconclusive (no result: HCV inh)
CC(=O)Nc1cccc(NC(=S)Nc2cccc(Cl)c2C)c1	none
ON=Cc1ccnc2ccccc12	none (no result: HCV inh)
C=CCN1[C@H](C)[C@H](c2ccccc2)Oc2cc(Br)ccc2S1(=O)=O	none (no result: Vaccinia Venus, FMDV antiviral, HCV inh, VACV mCherry inh)
COc1ccccc1NC(=S)N=Nc1c(O)[nH]c2ccc(Br)cc12	HCV inh inconclusive, HCMV inh -66.5 (no result: Vaccinia Venus, VACV mCherry inh)
Cc1cccc(NC(=S)N=Nc2c(O)[nH]c3ccccc23)c1	Vaccinia Venus inconclusive, HCV inh inconclusive
CC1CN(C(=O)N2CCC(C(=O)NCCCc3ccccc3)CC2)c2cc(Cl)ccc2O1 (stereo unspecified)	FMDV antiviral inconclusive (no result: HCV inh)
N#Cc1c(C(F)(F)F)cc(-c2cccs2)nc1SCC(=O)Nc1cccc(Br)c1	Vaccinia Venus inconclusive, HCMV inh -70, VACV mCherry inh inconclusive (no result: HCV inh)
Cc1[nH]c2ccccc2c1/C=N/Nc1nc(Nc2ccc(F)cc2)nc(N2CCOCC2)n1	HCV inh 8.9µM!
CCOC(=O)C1CSCCS(=O)(=O)N1Cc1cccc(F)c1 (stereo unspecified)	none (no result: Vaccinia Venus, FMDV antiviral, HCV inh, VACV mCherry inh)
